Laboratory results as given in PubChem BioAssay AID1159580 (chemical genetic matrix, 2015).
Among all 5,500 compounds or so, about 2,000 (36%) were called active. About 18% were inconclusive and are not listed. No stated cut-off is given here; in the data, active means normalized growth mostly below about 0.91 (no sharp cut-off); inconclusive means no clear call, values can overlap the other calls; inactive means mostly above about 0.92. The list shows a part of the results.

Experiment: chemical genetic growth profiling, strain panel (AID 1159580);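 further: tested at 20 µM; growth read once vehicle control cultures reached saturation at 30 °C; 1 = growth at the plate median or of vehicle wells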
Conditions: growth OD

Measured: normalized growth

CC(=O)O[C@]1(C(C)=O)CCC2C3C[C@H](C)C4=CC(=O)CC[C@]4(C)C3CC[C@@]21C (stereo partly drawn)
inactive: S. cerevisiae deletion strains, locus YJR075W, strain HOC1, stronger effect = lower value 0.99 | S. cerevisiae deletion strains, locus YKL009W, strain mrt4, stronger effect = lower value 0.973 | S. cerevisiae deletion strains, locus YKL068W, stronger effect = lower value 0.971 | S. cerevisiae deletion strains, locus YKL085W, strain MDH1 (second series), stronger effect = lower value 0.977 | S. cerevisiae deletion strains, locus YKL085W, strain MDH1, stronger effect = lower value 0.977 | S. cerevisiae deletion strains, locus YKL160W, strain elf1, stronger effect = lower value 0.911 | S. cerevisiae deletion strains, locus YKL190W, strain CNB1, stronger effect = lower value 0.989 | S. cerevisiae deletion strains, locus YKR001C, strain vps1, stronger effect = lower value 0.956 | S. cerevisiae deletion strains, locus YKR026C, strain gcn3, stronger effect = lower value 0.981 | S. cerevisiae deletion strains, locus YKR091W, strain srl3, stronger effect = lower value 0.959 | S. cerevisiae deletion strains, locus YLL026W, stronger effect = lower value 0.976 | S. cerevisiae deletion strains, locus YLL041C, strain sdh2, stronger effect = lower value 0.968 | S. cerevisiae deletion strains, locus YLR027C, strain aat2, stronger effect = lower value 0.976 | S. cerevisiae deletion strains, locus YLR039C, strain RIC1, stronger effect = lower value 1.05 | S. cerevisiae deletion strains, locus YLR058C, strain SHM2, stronger effect = lower value 0.979 | S. cerevisiae deletion strains, locus YLR102C, strain apc9, stronger effect = lower value 0.989 | S. cerevisiae deletion strains, locus YLR113W, strain HOG1, stronger effect = lower value 0.965 | S. cerevisiae deletion strains, locus YLR258W, strain gsy2, stronger effect = lower value 0.949 | S. cerevisiae deletion strains, locus YLR262C, strain YPT6, stronger effect = lower value 0.957 | S. cerevisiae deletion strains, locus YLR268W, strain sec22, stronger effect = lower value 0.977 | S. cerevisiae deletion strains, locus YLR330W, strain CHS5, stronger effect = lower value 0.988 | S. cerevisiae deletion strains, locus YLR342W, strain FKS1 (second series), stronger effect = lower value 0.984 | S. cerevisiae deletion strains, locus YLR342W, strain FKS1, stronger effect = lower value 0.948 | S. cerevisiae deletion strains, locus YLR357W, strain rsc2, stronger effect = lower value 0.939 | S. cerevisiae deletion strains, locus YLR370C, strain arc18, stronger effect = lower value 0.925 | S. cerevisiae deletion strains, locus YLR371W, strain rom2, stronger effect = lower value 0.985 | S. cerevisiae deletion strains, locus YLR384C, strain iki3, stronger effect = lower value 0.977 | S. cerevisiae deletion strains, locus YML016C, strain PPZ1, stronger effect = lower value 0.996 | S. cerevisiae deletion strains, locus YML032C, strain rad52, stronger effect = lower value 0.984 | S. cerevisiae deletion strains, locus YML120C, strain ndi1, stronger effect = lower value 0.916 | S. cerevisiae deletion strains, locus YML124C, strain tub3, stronger effect = lower value 0.986 | S. cerevisiae deletion strains, locus YMR058W, strain fet3, stronger effect = lower value 0.968 | S. cerevisiae deletion strains, locus YMR078C, strain ctf18, stronger effect = lower value 0.97 | S. cerevisiae deletion strains, locus YMR125W, strain sto1, stronger effect = lower value 0.947 | S. cerevisiae deletion strains, locus YMR129W, stronger effect = lower value 0.972 | S. cerevisiae deletion strains, locus YMR205C, strain PFK2, stronger effect = lower value 0.906 | S. cerevisiae deletion strains, locus YMR223W, strain ubp8, stronger effect = lower value 0.917 | S. cerevisiae deletion strains, locus YMR231W, strain pep5, stronger effect = lower value 0.978 | S. cerevisiae deletion strains, locus YMR263W, strain SAP30, stronger effect = lower value 0.989 | S. cerevisiae deletion strains, locus YMR307W, strain GAS1, stronger effect = lower value 0.992 | S. cerevisiae deletion strains, locus YNL067W, strain RPL9B, stronger effect = lower value 0.993 | S. cerevisiae deletion strains, locus YNL153C, strain GIM3, stronger effect = lower value 0.983 | S. cerevisiae deletion strains, locus YNL183C, strain NPR1, stronger effect = lower value 0.951 | S. cerevisiae deletion strains, locus YNL209W, strain ssb2, stronger effect = lower value 0.958 | S. cerevisiae deletion strains, locus YNL233W, strain BNI4, stronger effect = lower value 0.989 | S. cerevisiae deletion strains, locus YNL248C, strain rpa49, stronger effect = lower value 0.955 | S. cerevisiae deletion strains, locus YNL250W, strain rad50, stronger effect = lower value 0.986 | S. cerevisiae deletion strains, locus YNL271C, strain bni1, stronger effect = lower value 0.969 | S. cerevisiae deletion strains, locus YNL298W, strain CLA4, stronger effect = lower value 0.953 | S. cerevisiae deletion strains, locus YNL307C, strain MCK1, stronger effect = lower value 0.914 | S. cerevisiae deletion strains, locus YNL322C, strain KRE1 (second series), stronger effect = lower value 0.962 | S. cerevisiae deletion strains, locus YNR049C, strain mso1, stronger effect = lower value 0.974 | S. cerevisiae deletion strains, locus YNR052C, strain pop2, stronger effect = lower value 0.994 | S. cerevisiae deletion strains, locus YOL012C, strain htz1 1.07 | S. cerevisiae deletion strains, locus YOL147C, strain pex11, stronger effect = lower value 0.983 | S. cerevisiae deletion strains, locus YOR001W, strain rrp6, stronger effect = lower value 1.01 | S. cerevisiae deletion strains, locus YOR061W, strain CKA2, stronger effect = lower value 0.987 | S. cerevisiae deletion strains, locus YOR069W, strain VPS5, stronger effect = lower value 0.984 | S. cerevisiae deletion strains, locus YOR070C, strain gyp1, stronger effect = lower value 0.967 | S. cerevisiae deletion strains, locus YOR080W, strain dia2, stronger effect = lower value 0.97 | S. cerevisiae deletion strains, locus YOR083W, strain WHI5, stronger effect = lower value 0.927 | S. cerevisiae deletion strains, locus YOR106W, strain vam3, stronger effect = lower value 0.95 | S. cerevisiae deletion strains, locus YOR136W, strain idh2, stronger effect = lower value 1 | S. cerevisiae deletion strains, locus YOR144C, strain elg1, stronger effect = lower value 0.997 | S. cerevisiae deletion strains, locus YOR184W, strain ser1, stronger effect = lower value 0.875 | S. cerevisiae deletion strains, locus YOR231W, strain MKK1, stronger effect = lower value 0.998 | S. cerevisiae deletion strains, locus YOR265W, strain rbl2, stronger effect = lower value 0.986 | S. cerevisiae deletion strains, locus YOR270C, strain vph1, stronger effect = lower value 0.867 | S. cerevisiae deletion strains, locus YOR290C, strain snf2, stronger effect = lower value 0.873 | S. cerevisiae deletion strains, locus YOR316C, strain cot1, stronger effect = lower value 0.986 | S. cerevisiae deletion strains, locus YPL051W, strain arl3, stronger effect = lower value 0.937 | S. cerevisiae deletion strains, locus YPL055C, strain LGE1, stronger effect = lower value 0.963 | S. cerevisiae deletion strains, locus YPL078C, strain atp4, stronger effect = lower value 0.939 | S. cerevisiae deletion strains, locus YPL106C, strain sse1, stronger effect = lower value 0.991 | S. cerevisiae deletion strains, locus YPL240C, strain hsp82, stronger effect = lower value 0.967 | S. cerevisiae deletion strains, locus YPL256C, strain CLN2, stronger effect = lower value 1 | S. cerevisiae deletion strains, locus YPR119W, strain clb2, stronger effect = lower value 0.986 | S. cerevisiae deletion strains, locus YPR141C, strain kar3, stronger effect = lower value 0.954 | S. cerevisiae deletion strains, locus YPR163C, strain tif3, stronger effect = lower value 0.982 | S. cerevisiae deletion strains, locus YPR167C, strain met16, stronger effect = lower value 0.982 | S. cerevisiae deletion strains, strain wtn01, stronger effect = lower value 0.955 | S. cerevisiae strains, strain wild type, stronger effect = lower value 0.991
active: S. cerevisiae deletion strains, locus YLL001W, strain dnm1, stronger effect = lower value 0.894 | S. cerevisiae deletion strains, locus YLR221C, strain rsa3, stronger effect = lower value 0.9 | S. cerevisiae deletion strains, locus YLR262C, strain YPT6 (second series), stronger effect = lower value 0.815 | S. cerevisiae deletion strains, locus YLR320W, strain mms22, stronger effect = lower value 0.875 | S. cerevisiae deletion strains, locus YLR418C, strain cdc73, stronger effect = lower value 0.829 | S. cerevisiae deletion strains, locus YNL071W, strain lat1, stronger effect = lower value 0.876
